AGP1-GFP MLPCN – yeast TOR pathway AGP1-GFP modulation; 320,000 compounds, 0.02% hits; AID 2066; S. cerevisiae AGP1-GFP multiplex flow cytometry, 3 h; GFP as percent of DMSO wells; GFP response vs DMSO, % at 10 µM;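 active means GFP response relative to DMSO above a set limit, near screen average plus 3 SD, cut at about 150% in these data; inconclusive means fewer than 70 cells counted for the yeast strain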;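 further: median GFP channel fluorescence of the gated AGP1 strain per well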
RPL19A TOR yeast – alters RPL19A-GFP fluorescence in TOR pathway yeast screen | percent response vs DMSO, % at 10 µM | 330,000 compounds, 0.3% hits | AID 2025 | S. cerevisiae RPL19A-GFP strain, flow cytometry, 3 h; hits give low values;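 active means percent response vs DMSO below 50%; inconclusive means fewer than 70 events counted for the yeast strain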;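 further: median channel GFP fluorescence of the barcoded RPL19A-GFP strain; lower means less RPL19A-GFP as with rapamycin TOR inhibition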
LAP4-GFP MLPCN – modulators of TOR pathway LAP4-GFP in S. cerevisiae; 320,000 compounds, 0.34% hits; S. cerevisiae LAP4-GFP multiplex, flow cytometry GFP, 3 h; median GFP as percent of DMSO wells; GFP response vs DMSO, % at 10 µM;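 active means GFP response vs DMSO above a set limit, about the screen mean plus 3 SD, cut at about 150% in these data; inconclusive means under 70 cell events counted for the yeast strain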
MEP2 TOR yeast – alters MEP2-GFP fluorescence in TOR pathway yeast screen | S. cerevisiae MEP2-GFP strain, flow cytometry GFP, 3 h; 100% = DMSO control level | GFP response vs DMSO, % at 10 µM | 330,000 compounds, 0.51% hits | AID 2016;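 active means GFP response versus DMSO above a set limit, roughly screen mean plus 3 SD, cut at about 180% in these data; inconclusive means fewer than 70 cells counted for a yeast strain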;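 further: median GFP fluorescence of the barcode-gated MEP2-GFP cells per well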
CIT2-GFP yeast – modulators of TOR pathway CIT2-GFP in S. cerevisiae; S. cerevisiae CIT2-GFP strain, flow cytometry, 3 h; 100 means same as DMSO wells; GFP response vs DMSO, % at 10 µM; 320,000 compounds, 0.065% hits;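 active means GFP response relative to DMSO above a set limit, near the screen mean plus 3 SD, cut at about 150% in these data; inconclusive means Fewer than 70 cells measured for a yeast strain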;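 further: ratio of well median GFP fluorescence to mean of DMSO wells on the plate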
DSG3 Ab inh – human desmoglein-3 autoantibody binding inhibition; P32926; DSG3-coupled beads, scFv-anti-DSG3-GFP binding, flow cytometry; hits give low values; binding (percent of control), % at 10 µM; 310,000 compounds, 0.48% hits; AID 588358;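 active means binding more than 3 SD below its plate's average and above zero; inconclusive means below that plate limit but binding exactly zero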;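 further: hits lower antibody fragment binding to DSG3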
Target sequence (P32926 whole entry, looked up, the tested form may be a part): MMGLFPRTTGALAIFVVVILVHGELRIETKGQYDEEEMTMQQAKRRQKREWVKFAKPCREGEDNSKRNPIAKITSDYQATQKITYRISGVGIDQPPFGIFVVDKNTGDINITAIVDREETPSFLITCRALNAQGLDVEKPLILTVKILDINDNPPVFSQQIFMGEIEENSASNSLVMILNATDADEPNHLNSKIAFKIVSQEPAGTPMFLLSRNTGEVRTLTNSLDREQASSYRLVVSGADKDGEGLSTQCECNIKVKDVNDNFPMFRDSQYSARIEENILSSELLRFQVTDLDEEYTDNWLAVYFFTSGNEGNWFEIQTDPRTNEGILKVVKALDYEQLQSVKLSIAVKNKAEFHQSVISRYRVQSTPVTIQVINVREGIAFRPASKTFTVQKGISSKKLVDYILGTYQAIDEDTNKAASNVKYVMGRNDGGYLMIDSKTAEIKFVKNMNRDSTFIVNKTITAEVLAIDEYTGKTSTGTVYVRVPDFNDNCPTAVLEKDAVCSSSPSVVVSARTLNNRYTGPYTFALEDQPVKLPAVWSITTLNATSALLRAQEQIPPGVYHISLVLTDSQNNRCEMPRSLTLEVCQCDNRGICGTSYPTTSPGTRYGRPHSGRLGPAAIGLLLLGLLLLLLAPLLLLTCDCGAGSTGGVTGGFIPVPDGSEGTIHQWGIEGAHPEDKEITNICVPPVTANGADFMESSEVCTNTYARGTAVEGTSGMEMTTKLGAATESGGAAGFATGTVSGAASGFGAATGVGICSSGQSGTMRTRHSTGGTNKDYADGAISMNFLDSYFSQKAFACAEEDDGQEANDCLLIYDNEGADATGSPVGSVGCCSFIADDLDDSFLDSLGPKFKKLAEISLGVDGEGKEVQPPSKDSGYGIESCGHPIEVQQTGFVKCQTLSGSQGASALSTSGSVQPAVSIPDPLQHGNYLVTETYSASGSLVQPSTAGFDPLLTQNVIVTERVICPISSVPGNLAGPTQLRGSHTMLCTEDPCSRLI
A number is an active result; [ ] = dose if it differs, or a comment. Rows were chosen to be rich in hits. Some 1.2% of all compounds tested hit in one or more screens of this group.

`CCC(C)(C)NC(=O)C(c1ccco1)N(C(=O)CNC(=O)c1cccs1)c1cccnc1` (configuration not stated) gave AGP1-GFP MLPCN inactive, RPL19A TOR yeast inactive, LAP4-GFP MLPCN inactive, MEP2 TOR yeast 288[may fluoresce violet], CIT2-GFP yeast inconclusive and DSG3 Ab inh inactive.
`N#C/C(=C\c1ccc(N2CCOCC2)cc1)c1ccccc1` gave AGP1-GFP MLPCN inactive, RPL19A TOR yeast inactive, LAP4-GFP MLPCN inactive, MEP2 TOR yeast inactive, CIT2-GFP yeast inactive and DSG3 Ab inh -132.7.
Screening O=c1oc(-c2cccs2)nc2c1cnn2-c1ccccc1 returned AGP1-GFP MLPCN inactive, RPL19A TOR yeast inactive, LAP4-GFP MLPCN inactive, MEP2 TOR yeast inactive, CIT2-GFP yeast inactive and DSG3 Ab inh 86.0.
COC(=O)c1cc(/C=C/c2ccccc2)on1 was read as AGP1-GFP MLPCN inactive, RPL19A TOR yeast inactive, LAP4-GFP MLPCN inactive, MEP2 TOR yeast inactive, CIT2-GFP yeast inactive and DSG3 Ab inh -27.
COc1ccc(S(=O)(=O)N(C)CC(=O)Nc2ccc3c(c2)OCO3)cc1 was read as AGP1-GFP MLPCN inactive, RPL19A TOR yeast inactive, LAP4-GFP MLPCN inactive, MEP2 TOR yeast inactive, CIT2-GFP yeast inactive and DSG3 Ab inh inactive.
`Cc1cc(C)c2c(N)c3ccccc3nc2n1` gave AGP1-GFP MLPCN inactive, RPL19A TOR yeast 15[may fluoresce violet], LAP4-GFP MLPCN inactive, MEP2 TOR yeast inactive and CIT2-GFP yeast inconclusive.
`N#C/C(=C/c1ccc(N2CCOCC2)o1)c1ccc(Br)cc1` gave AGP1-GFP MLPCN inactive, RPL19A TOR yeast inactive, LAP4-GFP MLPCN 167.4, MEP2 TOR yeast inactive, CIT2-GFP yeast inactive and DSG3 Ab inh inactive.
Screening CCc1ccc2cccc3c2c1N=CN3C returned AGP1-GFP MLPCN inactive, RPL19A TOR yeast inactive, LAP4-GFP MLPCN inactive, MEP2 TOR yeast inactive, CIT2-GFP yeast inactive and DSG3 Ab inh inactive.
Screening CC(C)CN(C)Cc1c(C(=O)N2CCc3ccccc3C2)nc2ccc(Cl)cn12 returned AGP1-GFP MLPCN inactive, RPL19A TOR yeast inactive, LAP4-GFP MLPCN inactive, MEP2 TOR yeast inactive, CIT2-GFP yeast inactive and DSG3 Ab inh inactive.
`COc1cc(C)nc(NCc2ccccc2)n1` gave AGP1-GFP MLPCN inactive, RPL19A TOR yeast inactive, LAP4-GFP MLPCN inactive, MEP2 TOR yeast inactive and DSG3 Ab inh inactive.
For COc1ccc(-c2ncncc2-c2csc(C)n2)c(O)c1OC the results were AGP1-GFP MLPCN inactive, RPL19A TOR yeast inactive, LAP4-GFP MLPCN inactive, MEP2 TOR yeast inactive, CIT2-GFP yeast inactive and DSG3 Ab inh inactive.
`Cc1ccc(S(=O)(=O)N2CCCOC2CNC(=O)C(=O)NCCc2ccco2)cc1` (configuration not stated) gave DSG3 Ab inh 82.
COc1ccc(CCC(=O)NCCOc2ccc(C)cc2)cc1 was read as AGP1-GFP MLPCN inactive, RPL19A TOR yeast inactive, LAP4-GFP MLPCN inactive, MEP2 TOR yeast inactive, CIT2-GFP yeast inactive and DSG3 Ab inh inactive.
Screening CCCc1cc(C(=O)OCC(=O)NCCc2ccccc2)sc1C returned DSG3 Ab inh inactive.
CN(CC(=O)Nc1ccc(F)c(F)c1)S(=O)(=O)c1cccs1 was read as AGP1-GFP MLPCN inconclusive, RPL19A TOR yeast 27[may fluoresce violet], LAP4-GFP MLPCN inconclusive, MEP2 TOR yeast inconclusive, CIT2-GFP yeast inconclusive and DSG3 Ab inh inactive.
`COc1ccc(C(C)=O)cc1CC(=O)Nc1ccc2c(c1)CCC2` gave AGP1-GFP MLPCN inactive, RPL19A TOR yeast inactive, LAP4-GFP MLPCN inactive, MEP2 TOR yeast inactive, CIT2-GFP yeast inactive and DSG3 Ab inh inactive.
`Cc1nn(-c2ccccc2)c(Cl)c1C(=O)NCC(C)C` gave AGP1-GFP MLPCN inactive, RPL19A TOR yeast inactive, LAP4-GFP MLPCN inactive, MEP2 TOR yeast inactive, CIT2-GFP yeast inactive and DSG3 Ab inh inactive.
`Cc1nc(C(C)NC(=O)c2cc(COc3ccc(C)c(C)c3)on2)c(C)s1` (configuration not stated) gave AGP1-GFP MLPCN inconclusive, RPL19A TOR yeast 17[may fluoresce violet], LAP4-GFP MLPCN inactive, MEP2 TOR yeast inactive, CIT2-GFP yeast inconclusive and DSG3 Ab inh inactive.
`COc1ccc(C(=O)OCC(=O)NCC2CCCCC2)cc1F` gave DSG3 Ab inh inactive.
For O=[N+]([O-])/C=C/c1cn(Cc2ccccc2)c2ccccc12 the results were AGP1-GFP MLPCN inactive, RPL19A TOR yeast inactive, LAP4-GFP MLPCN 178, MEP2 TOR yeast inactive, CIT2-GFP yeast inactive and DSG3 Ab inh inactive.
CCC(C)c1ccc(NC(=S)NC(C)C2CCCO2)cc1 (configuration not stated) was read as AGP1-GFP MLPCN inactive, RPL19A TOR yeast inactive, LAP4-GFP MLPCN inactive, MEP2 TOR yeast inactive, CIT2-GFP yeast inactive and DSG3 Ab inh inactive.
Screening Cc1cc(C)c2cccc(N)c2n1 returned AGP1-GFP MLPCN inactive, RPL19A TOR yeast inactive, LAP4-GFP MLPCN inactive, MEP2 TOR yeast inactive, CIT2-GFP yeast inactive and DSG3 Ab inh inactive.
`CN1CCN(C(c2ccc(C(F)(F)F)cc2)c2cc(Cl)c3cccnc3c2O)CC1` (configuration not stated) gave AGP1-GFP MLPCN inconclusive, RPL19A TOR yeast inactive, LAP4-GFP MLPCN 202[may fluoresce violet], MEP2 TOR yeast inactive and CIT2-GFP yeast inconclusive.
`Cc1ccc(NC(=O)c2sc3nc(C)cc(C)c3c2N)cc1` gave AGP1-GFP MLPCN inconclusive, RPL19A TOR yeast 36.2[may fluoresce violet], LAP4-GFP MLPCN inactive, MEP2 TOR yeast 340.4[may fluoresce violet], CIT2-GFP yeast inconclusive and DSG3 Ab inh inactive.
Screening COc1cc(C(=O)Nc2cccc(-c3nc4cc(C)ccc4o3)c2C)cc(OC)c1OC returned AGP1-GFP MLPCN inactive, RPL19A TOR yeast inactive, LAP4-GFP MLPCN inactive, MEP2 TOR yeast inactive, CIT2-GFP yeast inactive and DSG3 Ab inh 80.
`O=c1ncc(F)c[nH]1` gave AGP1-GFP MLPCN inactive, RPL19A TOR yeast inactive, LAP4-GFP MLPCN inactive, MEP2 TOR yeast inactive and CIT2-GFP yeast inactive.
N#CC1=C(N)OC2=C(CC/C2=C\c2ccccc2)C1c1ccccc1 (configuration not stated) was read as AGP1-GFP MLPCN inactive, RPL19A TOR yeast inactive, LAP4-GFP MLPCN inactive, MEP2 TOR yeast 188.2[may fluoresce violet], CIT2-GFP yeast inconclusive and DSG3 Ab inh inactive.
CN1CCN(C(c2ccc(Cl)cc2)c2cc(Cl)c3cccnc3c2O)CC1 (configuration not stated) was read as AGP1-GFP MLPCN inactive, RPL19A TOR yeast inactive, LAP4-GFP MLPCN 164, MEP2 TOR yeast inactive, CIT2-GFP yeast inactive and DSG3 Ab inh inactive.

High-throughput results (PubChem)
